Test results reported in PubChem BioAssay (Tox21).
Inconclusive results are not listed. Activity calls are given as the source filed them. Unless noted, calls follow the shape of the dose curve; as a rule, active = well fitted curve in the direction sought with a large enough effect in the repeat runs; inconclusive = weak or mixed curves; inactive = no such curve, though single readings can be large; an effect the other way counts as inactive or inconclusive.

Experiments:
[1] = target: Thyrotropin receptor (Homo sapiens) (UniProt P16473); assay: qHTS assay to identify small molecule agonists of the thyroid stimulating hormone receptor (TSHR) signaling pathway (AID 1224843; calls by dose curve; also: nearly all actives have a fitted effect of over 45% in size)
Outline: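 Steps: seed 800 TSHR-HEK293 cells per well; add test compound and hold 30 min at ambient temperature; dispense cAMP-d2 then anti-cAMP cryptate; incubate 1 h at ambient; measure fluorescence intensity.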

[2] = qHTS assay to identify small molecule agonists of the hypoxia (HIF-1) signaling pathway - cell viability counter screen (AID 1224844; calls by dose curve; also: nearly all actives have a fitted effect of over 50% in size)
Outline: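 Luminescent ATP content (CellTiter-Glo, 30 min, room temperature) served as the viability measure in HRE-bla ME-180 cells exposed to compounds for 17 hrs in low-serum medium (0.5% dialyzed FBS).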

[3] = qHTS assay to identify small molecule agonists of the hypoxia (HIF-1) signaling pathway (AID 1224846; active = well fitted activation curve with a large enough effect in the signal ratio in the repeat runs, not every such curve was filed as active; the % refers to the signal ratio)
Outline: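 Measured by blue/green FRET after loading CCF4-AM: beta-lactamase expressed from a hypoxia response element in ME-180 cells. Test agents were delivered in DMSO and left 17 hrs; cells had been plated 5 hrs earlier in low-serum (0.5% dialyzed FBS) medium.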

[4] = qHTS RealTime-Glo MT Cell Viability Assay in HepG2 cells - 24 hour (AID 1224867); also: nearly all actives have a fitted effect of over 50% in size
Outline: (§1)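 HepG2 cells were seeded at 600 cells/well together with NanoLuc luciferase and a cell-permeant prosubstrate, preincubated 5 h at 37 C/5% CO2, then pin-dosed with compounds in DMSO. Nonlytic luminescence from viable cells was read at each time point.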

[5] = qHTS RealTime-Glo MT Cell Viability Assay in HEK293 cells - 32 hour (AID 1224868); also: top concentration of the series differs between compounds; nearly all actives have a fitted effect of over 50% in size
Outline: (§2)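 HEK293 cells were seeded at 600 cells/well together with NanoLuc luciferase and cell-permeant prosubstrate, preincubated 5 h at 37 C/5% CO2, then given compound in DMSO by pintool. Luminescence from viable-cell prosubstrate reduction was read repeatedly over 40 h.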

[6] = A CellTox Green Cytotoxicity Assay to monitor cytotoxicity in HEK293 cells - 0 hour (AID 1224869); also: nearly all actives have a fitted effect of over 50% in size
Outline: (§3)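 Each value comes from one timepoint of a single continuous run in which HEK293 cells with CellTox Green were exposed to compound for up to 40 h at 37 C, dye fluorescence rising with cell death.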

[7] = A CellTox Green Cytotoxicity Assay to monitor cytotoxicity in HEK293 cells - 40 hour (AID 1224871); also: nearly all actives have a fitted effect of over 45% in size
Outline: as §3

[8] = qHTS RealTime-Glo MT Cell Viability Assay in HEK293 cells - 16 hour (AID 1224872)
Outline: as §2

[9] = qHTS RealTime-Glo MT Cell Viability Assay in HepG2 cells - 8 hour (AID 1224873); also: nearly all actives have a fitted effect of over 55% in size
Outline: (§4)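 HepG2 cells (600/well) mixed with RealTime-Glo MT reagent, settled 5 h at 37 C/5% CO2 before compound addition. Nonlytic NanoLuc luminescence from viable-cell prosubstrate reduction read repeatedly during 40 h treatment at 37 C.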

[10] = qHTS RealTime-Glo MT Cell Viability Assay in HEK293 cells - 40 hour (AID 1224874); conditions: RealTime-Glo luminescence; max response: active compounds read low; also: nearly all actives have a fitted effect of over 50% in size
Outline: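 qHTS format; HEK293 cells with NanoLuc/prosubstrate reagent, 37 C/5% CO2 for 5 h pre-dosing; compounds 23 nL in DMSO; luminescence at each time point reflects viable cells.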

[11] = A CellTox Green Cytotoxicity Assay to monitor cytotoxicity in HEK293 cells - 24 hour (AID 1224875); also: nearly all actives have a fitted effect of over 45% in size
Outline: as §3

[12] = A CellTox Green Cytotoxicity Assay to monitor cytotoxicity in HepG2 cells - 16 hour (AID 1224876); also: nearly all actives have a fitted effect of over 45% in size
Outline: (§5)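 Continuous culture of HepG2 cells with a membrane-impermeant DNA dye; rising fluorescence marks dead cells. Compound exposure lasted up to 40 h at 37 C, with reads every 8 h from 0 h.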

[13] = qHTS RealTime-Glo MT Cell Viability Assay in HepG2 cells - 32 hour (AID 1224877); also: nearly all actives have a fitted effect of over 55% in size
Outline: as §1

[14] = A CellTox Green Cytotoxicity Assay to monitor cytotoxicity in HepG2 cells - 24 hour (AID 1224878); also: nearly all actives have a fitted effect of over 45% in size
Outline: as §5

[15] = A CellTox Green Cytotoxicity Assay to monitor cytotoxicity in HepG2 cells - 40 hour (AID 1224879); also: nearly all actives have a fitted effect of over 40% in size
Outline: as §5

[16] = qHTS assay to identify small molecule agonists of H2AX (AID 1224845; active = well fitted activation curve with a large enough effect in the signal ratio in the repeat runs, not every such curve was filed as active; the % refers to the signal ratio)
Outline: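 Wild-type CHO-K1 cells, plated overnight, exposed 3hr at 37C to 15 concentrations (0.76% DMSO final). Lysed, then HTRF anti-pH2AX (S139) cryptate and anti-H2AX-d2 antibodies, 24 hr room temperature; 665/620 nm emission read.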

[17] = qHTS assay to identify small molecule agonists of H2AX - cell viability counter screen (AID 1224847; calls by dose curve; also: top concentration of the series differs between compounds; nearly all actives have a fitted effect of over 30% in size)
Outline: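 Cytotoxicity counter screen in wild-type CHO-K1 cells: a 3 hr compound treatment at 37C across 15 concentrations, followed by CellTiter-Glo luminescence to gauge viable cells.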

[18] = qHTS assay to identify small molecule antagonists of the estrogen related receptor (ERR) signaling pathway from Tox21 library (AID 1224848); also: nearly all actives have a fitted effect of over 50% in size
Outline: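 Luminescent reporter read-out (ONE-Glo) from NTP's ERR cell line after 18 h treatment at 37 C with DMSO-dissolved Tox21 compounds; cells pre-plated 6 h beforehand at 2,000 per well.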

[19] = qHTS RealTime-Glo MT Cell Viability Assay in HepG2 cells - 40 hour (AID 1224870); also: nearly all actives have a fitted effect of over 50% in size
Outline: as §4

[20] = qHTS assay to identify small molecule agonists of the estrogen related receptor (ERR) signaling pathway from Tox21 library (AID 1224849; calls by dose curve; also: nearly all actives have a fitted effect of over 15% in size); conditions: ERR reporter cell line, ONE-Glo luciferase, 18 h; at 92.4 µM (top of the series) unless noted
Outline: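 We plated ERR reporter cells, waited 6 h, added compounds in DMSO by pin tool and incubated them 18 h at 37 C. ONE-Glo was then added and luminescence read after 30 min.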
% is scaled to controls: 0 for no effect and ±100 for the full control effect.

Chain of Thyrotropin receptor (Homo sapiens) (P16473 whole entry, looked up): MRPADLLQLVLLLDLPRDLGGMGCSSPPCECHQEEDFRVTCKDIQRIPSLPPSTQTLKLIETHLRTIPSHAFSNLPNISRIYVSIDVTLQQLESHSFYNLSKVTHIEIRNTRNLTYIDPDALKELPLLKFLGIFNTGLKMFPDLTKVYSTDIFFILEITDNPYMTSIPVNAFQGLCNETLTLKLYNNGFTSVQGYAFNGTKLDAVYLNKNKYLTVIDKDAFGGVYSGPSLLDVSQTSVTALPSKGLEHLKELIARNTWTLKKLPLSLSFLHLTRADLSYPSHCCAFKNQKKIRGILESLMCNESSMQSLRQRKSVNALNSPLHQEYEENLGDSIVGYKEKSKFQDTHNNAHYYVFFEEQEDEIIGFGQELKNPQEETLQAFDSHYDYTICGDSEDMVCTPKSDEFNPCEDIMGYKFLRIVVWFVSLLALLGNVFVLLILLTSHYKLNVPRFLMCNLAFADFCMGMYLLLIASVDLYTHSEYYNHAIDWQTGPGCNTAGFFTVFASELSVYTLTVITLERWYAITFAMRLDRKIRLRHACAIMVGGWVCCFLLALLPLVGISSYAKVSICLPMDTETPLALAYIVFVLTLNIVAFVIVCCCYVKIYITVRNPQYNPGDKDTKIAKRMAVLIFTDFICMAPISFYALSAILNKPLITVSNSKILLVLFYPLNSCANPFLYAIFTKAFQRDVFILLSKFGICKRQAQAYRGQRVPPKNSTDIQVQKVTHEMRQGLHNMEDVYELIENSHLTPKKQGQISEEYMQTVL

COc1ccc(N)c([N+](=O)[O-])c1
inactive: Potency [1] | Potency [2] | outcome [3] | Potency [4] | Potency [5] | Potency [6] | Potency [7] | Potency [8] | Potency [9] | max response [10] -15.1% | Potency [11] | Potency [12] | Potency [13] | Potency [14] | Potency [15]

CC(=O)NNC(C)=O
inactive: Potency [1] | Potency [16] | outcome [3] | Potency [17] | Potency [18] | Potency [4] | Potency [5] | Potency [6] | Potency [7] | Potency [8] | Potency [9] | max response [10] 0.186% | Potency [11] | Potency [12] | Potency [13] | Potency [14] | Potency [15]

Cc1ccc(S(=O)(=O)NC(=O)NC2CCCCC2)cc1
inactive: Potency [1] | Potency [2] | outcome [3] | Potency [4] | Potency [5] | Potency [6] | Potency [19] | Potency [7] | Potency [8] | Potency [9] | max response [10] 4.44% | Potency [11] | Potency [12] | Potency [13] | Potency [14] | Potency [15]

C/C(C=O)=C\c1ccccc1
inactive: Potency [1] | Potency [16] | outcome [3] | Potency [17] | Potency [6] | Potency [19] | Potency [8] | Potency [9] | max response [10] 0.492% | Potency [11] | Potency [13] | Potency [14] | Potency [15]

CCCCCCC(CO)CCCC (centres undefined)
inactive: Potency [1] | Potency [2] | Potency [17] | Potency [4] | Potency [5] | Potency [6] | Potency [19] | Potency [7] | Potency [8] | Potency [9] | max response [10] 4.35% | Potency [11] | Potency [12] | Potency [13] | Potency [14] | Potency [15]

CCSC(=O)N(CC)CC
inactive: Potency [1] | Potency [2] | outcome [3] | Potency [5] | Potency [6] | Potency [19] | Potency [7] | Potency [8] | Potency [9] | max response [10] 0.524% | Potency [11] | Potency [13] | Potency [14] | Potency [15]

CCNc1nc(N)nc(Cl)n1
inactive: Potency [1] | Potency [2] | Potency [17] | Potency [18] | Potency [4] | Potency [5] | Potency [6] | Potency [19] | Potency [7] | Potency [8] | Potency [9] | max response [10] 9.34% | Potency [11] | Potency [13] | Potency [14] | Potency [15]

O=C(O)/C=C/c1ccc(O)c(O)c1
inactive: Potency [1] | Potency [2] | Potency [17] | Potency [4] | Potency [5] | Potency [6] | Potency [19] | Potency [7] | Potency [8] | Potency [9] | max response [10] -2.68% | Potency [11] | Potency [12] | Potency [13] | Potency [14] | Potency [15]

Cc1cc([N+](=O)[O-])ccc1N
inactive: Potency [1] | Potency [2] | outcome [3] | Potency [4] | Potency [5] | Potency [6] | Potency [19] | Potency [7] | Potency [8] | Potency [9] | max response [10] -19.2% | Potency [11] | Potency [13] | Potency [14] | Potency [15]

O=P(O)(O)Oc1ccccc1
inactive: Potency [1] | Potency [16] | outcome [3] | Potency [17] | Potency [4] | Potency [5] | Potency [6] | Potency [19] | Potency [7] | Potency [8] | Potency [9] | max response [10] 12.9% | Potency [11] | Potency [12] | Potency [13] | Potency [14] | Potency [15]

Cc1oc(=O)oc1COC(=O)[C@@H]1N2C(=O)[C@@H](NC(=O)[C@H](N)c3ccccc3)[C@H]2SC1(C)C
inactive: Potency [1] | Potency [16] | outcome [3] | Potency [17] | Potency [18] | activity change, positive = activation [20] 1.21% [at 42.5 µM] | Potency [6] | Potency [8] | Potency [9] | max response [10] 6.21% | Potency [11] | Potency [12] | Potency [13] | Potency [14] | Potency [15]

CC(=O)NCCO
inactive: Potency [1] | Potency [2] | outcome [3] | Potency [4] | Potency [5] | Potency [6] | Potency [19] | Potency [7] | Potency [8] | Potency [9] | max response [10] 8.1% | Potency [11] | Potency [12] | Potency [13] | Potency [14] | Potency [15]

CCCCCC
inactive: Potency [1] | Potency [16] | outcome [3] | Potency [17] | Potency [4] | Potency [5] | Potency [6] | Potency [19] | Potency [7] | Potency [8] | Potency [9] | max response [10] 0.47% | Potency [11] | Potency [12] | Potency [13] | Potency [14] | Potency [15]

CC(=O)c1ccc[nH]1
inactive: Potency [1] | Potency [16] | outcome [3] | Potency [4] | Potency [5] | Potency [6] | Potency [19] | Potency [7] | Potency [8] | Potency [9] | max response [10] -0.568% | Potency [11] | Potency [12] | Potency [13] | Potency [14] | Potency [15]

CCCCCCOC(=O)CCCCC
inactive: Potency [1] | Potency [16] | outcome [3] | Potency [17] | Potency [4] | Potency [5] | Potency [6] | Potency [19] | Potency [7] | Potency [8] | Potency [9] | max response [10] 0.369% | Potency [11] | Potency [12] | Potency [13] | Potency [14] | Potency [15]

CCCC(=O)OC(=O)CCC
inactive: Potency [1] | Potency [2] | outcome [3] | Potency [4] | Potency [6] | Potency [19] | Potency [8] | Potency [9] | Potency [11] | Potency [12] | Potency [13] | Potency [14] | Potency [15]
